Inconclusive results are not listed. Entries that show only a call come without a potency. Active and inactive are the calls of the source. Unless noted, calls come from the whole dose curve; as a rule, active = well fitted curve in the direction sought with a large enough effect in the repeat runs; inconclusive = weak or mixed curves; inactive = no such curve, though single readings can be large; an effect the other way counts as inactive or inconclusive.
Legend:
[1] = qHTS assay to identify small molecule antagonists of the thyroid receptor (TR) signaling pathway - cell viability counter screen (AID 743064); note: nearly all actives have a fitted effect of over 50% in size
Method in brief: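 GH3.TRE-Luc cells, 4 h pre-plating; cpd + T3 1 nM final; 37 °C 23.5 h; CellTiter-Fluor 30 min; fluorescence read.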

[2] = qHTS assay to identify small molecule antagonists of the thyroid receptor (TR) signaling pathway (AID 743065); note: series mostly up to about 70 µM; nearly all actives have a fitted effect of over 55% in size
Method in brief: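 Antagonism measured as loss of luciferase signal in GH3 cells stably carrying a TRE-luciferase reporter, co-treated with compound and T3 (1 nM final) for 23.5 h at 37 C. Viability was read in the same well by CellTiter-Fluor.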

[3] = test system: thyroid hormone receptor (rat, GH3 cells); assay: qHTS assay to identify small molecule agonists of the thyroid receptor (TR) signaling pathway (AID 743066; calls by dose curve)
[4] = target: Estrogen receptor (Homo sapiens) (UniProt P03372); assay: qHTS assay to identify small molecule antagonists of the estrogen receptor alpha (ER-alpha) signaling pathway (AID 743069; active = well fitted curve in the direction sought with a large enough effect in the signal ratio in the repeat runs, not every such curve was filed as active; the % refers to the signal ratio)
Method in brief: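 Compound effects are measured against 17beta-estradiol stimulation in HEK293 cells with a UAS-controlled beta-lactamase reporter for ER-alpha. Exposure lasts 18 hr at 37C; LiveBLAzer B/G FRET substrate follows for 2 hr at room temperature.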

[5] = qHTS assay to identify small molecule antagonists of the estrogen receptor alpha (ER-alpha) signaling pathway - cell viability counter screen (AID 743074; calls by dose curve;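 note: HEK293 cells carrying ER-alpha-UAS-bla reporter stimulated with 17beta-estradiol; nearly all actives have a fitted effect of over 45% in size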)
[6] = target: Estrogen receptor (Homo sapiens) (UniProt P03372); assay: qHTS assay to identify small molecule agonists of the estrogen receptor alpha (ER-alpha) signaling pathway (AID 743075; calls by dose curve)
[7] = target: Estrogen receptor (Homo sapiens) (UniProt P03372); assay: qHTS assay to identify small molecule agonists of the estrogen receptor alpha (ER-alpha) signaling pathway using the BG1 cell line (AID 743079); note: nearly all actives have a fitted effect of over 20% in size; note: potency is the fitted concentration of half-maximal effect
[8] = qHTS assay to identify small molecule antagonists of the estrogen receptor alpha (ER-alpha) signaling pathway using the BG1 cell line (AID 743080; calls by dose curve;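 note: BG1 cells stimulated with 17beta-estradiol alongside compound; series mostly up to about 70 µM; nearly all actives have a fitted effect of over 25% in size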)
Method in brief: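 Luciferase inhibition measured with ONE-Glo after 30 min at RT in BG1Luc4E2 cells given test compounds and 17beta-estradiol for 21.5 h at 37 C; CellTiter-Fluor viability read in the same wells beforehand.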

[9] = qHTS assay to identify small molecule antagonists of the estrogen receptor alpha (ER-alpha) signaling pathway using the BG1 cell line - cell viability counter screen (AID 743081);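 note: compound given together with 17beta-estradiol as the ER stimulus; series mostly up to about 70 µM; nearly all actives have a fitted effect of over 45% in size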
Aromatase (Homo sapiens) = Aromatase (Homo sapiens) (UniProt P11511); assay: qHTS assay to identify aromatase inhibitors (AID 743083); note: series mostly up to about 70 µM; nearly all actives have a fitted effect of over 55% in size
Sequence of Aromatase (Homo sapiens) (P11511 whole entry, looked up): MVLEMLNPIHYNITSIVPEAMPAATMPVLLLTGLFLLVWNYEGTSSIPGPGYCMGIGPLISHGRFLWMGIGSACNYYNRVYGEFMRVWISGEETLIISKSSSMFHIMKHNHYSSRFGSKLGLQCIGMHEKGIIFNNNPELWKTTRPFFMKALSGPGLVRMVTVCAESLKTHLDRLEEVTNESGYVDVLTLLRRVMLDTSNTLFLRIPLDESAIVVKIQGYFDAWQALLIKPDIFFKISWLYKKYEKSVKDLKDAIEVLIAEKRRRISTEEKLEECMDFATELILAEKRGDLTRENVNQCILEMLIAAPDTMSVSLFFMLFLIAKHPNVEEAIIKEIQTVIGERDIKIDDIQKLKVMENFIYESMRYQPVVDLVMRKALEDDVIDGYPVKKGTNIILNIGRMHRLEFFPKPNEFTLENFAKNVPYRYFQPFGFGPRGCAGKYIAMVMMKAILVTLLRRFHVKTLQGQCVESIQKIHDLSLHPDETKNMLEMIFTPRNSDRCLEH

Sequence of Estrogen receptor (Homo sapiens) (P03372 whole entry, looked up): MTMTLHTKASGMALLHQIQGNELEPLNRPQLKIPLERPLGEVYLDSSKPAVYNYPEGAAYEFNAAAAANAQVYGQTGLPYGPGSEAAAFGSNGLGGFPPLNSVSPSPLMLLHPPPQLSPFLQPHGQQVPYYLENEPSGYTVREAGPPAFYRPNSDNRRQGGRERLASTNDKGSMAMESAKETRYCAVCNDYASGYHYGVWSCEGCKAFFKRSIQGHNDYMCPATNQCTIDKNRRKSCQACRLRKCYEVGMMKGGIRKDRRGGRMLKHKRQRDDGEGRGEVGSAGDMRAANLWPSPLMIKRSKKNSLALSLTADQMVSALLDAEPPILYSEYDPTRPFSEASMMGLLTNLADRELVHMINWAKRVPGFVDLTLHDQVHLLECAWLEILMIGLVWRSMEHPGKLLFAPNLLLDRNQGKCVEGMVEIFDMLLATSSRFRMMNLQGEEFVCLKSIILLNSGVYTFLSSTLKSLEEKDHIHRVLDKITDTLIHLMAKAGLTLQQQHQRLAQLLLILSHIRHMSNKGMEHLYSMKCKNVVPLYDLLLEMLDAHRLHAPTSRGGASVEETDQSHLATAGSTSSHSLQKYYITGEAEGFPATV

SMILES | Potency [1] | Potency [2] | outcome [3] | Potency [4] | Potency [5] | outcome [6] | Potency [7] | outcome [8] | Potency [9] | Potency (Aromatase (Homo sapiens))
Cc1ccc(C)c(N)c1 | inactive | inactive | inactive | inactive | inactive | inactive | 77 µM (active) | inactive | inactive | inactive
COc1ccc(S(=O)(=O)Nc2nnc(CC(C)C)s2)cc1 | inactive | inactive | inactive | inactive | inactive | inactive | inactive | inactive | inactive | inactive
N#Cc1ccc(C(c2ccc(C#N)cc2)n2cncn2)cc1 | inactive | inactive | inactive | inactive | inactive | inactive | inactive | inactive | inactive | –
CO[Si](C)(C)OC | inactive | inactive | inactive | inactive | inactive | inactive | inactive | inactive | inactive | inactive
CCCCCCCCCC#N | inactive | inactive | inactive | inactive | inactive | inactive | inactive | inactive | inactive | inactive
CCOc1ccccc1N | inactive | inactive | inactive | inactive | inactive | inactive | inactive | inactive | inactive | inactive
NCCCN1CCN(CCCN)CC1 | inactive | inactive | inactive | inactive | inactive | inactive | inactive | inactive | inactive | inactive
Cc1cc(S(=O)(=O)O)c(N)cc1Cl | inactive | inactive | inactive | inactive | inactive | inactive | inactive | inactive | inactive | inactive
CCCCCCCOC(=O)CCC | inactive | inactive | inactive | inactive | inactive | inactive | inactive | inactive | inactive | inactive
CCCCCCCCCC/C=C/C#N | inactive | inactive | inactive | inactive | inactive | inactive | inactive | inactive | inactive | inactive
CCOc1ccc(NS(=O)(=O)c2ccc(N)cc2)nn1 | inactive | inactive | inactive | – | – | – | – | – | – | –
C=CCc1cc(OC)c(O)c(C(=O)NCCO)c1 | inactive | inactive | inactive | inactive | inactive | inactive | inactive | inactive | inactive | inactive
FC(F)(F)C(Cl)(Cl)Cl | inactive | inactive | inactive | inactive | inactive | inactive | inactive | inactive | inactive | inactive
FC(F)(F)C(F)(F)C(F)(F)C(F)(F)C(F)(F)C(F)(F)C(F)(F)C(F)(F)Br | inactive | inactive | inactive | inactive | inactive | inactive | inactive | inactive | inactive | inactive
CC(C)(CO)[C@@H](O)C(=O)NCCC(=O)O | inactive | inactive | inactive | inactive | inactive | inactive | inactive | inactive | inactive | inactive
CCN[C@H]1CN(CCCOC)S(=O)(=O)c2sc(S(N)(=O)=O)cc21 | inactive | inactive | inactive | inactive | inactive | inactive | inactive | inactive | inactive | inactive
CC(C)OC(C)C | inactive | inactive | inactive | inactive | inactive | inactive | inactive | inactive | inactive | inactive
CCCCC1CCC(=O)O1 (stereo not given) | inactive | inactive | inactive | inactive | inactive | inactive | inactive | inactive | inactive | inactive
Cc1c[nH]c(=S)[nH]c1=O | inactive | inactive | inactive | inactive | inactive | inactive | inactive | inactive | inactive | –
CCCCNC(=S)NCCCC | inactive | inactive | inactive | inactive | inactive | inactive | inactive | inactive | inactive | inactive
C=Cc1ccccc1 | inactive | inactive | inactive | inactive | inactive | inactive | inactive | inactive | inactive | inactive
OCC(CBr)(CBr)CBr | inactive | inactive | inactive | inactive | inactive | inactive | inactive | inactive | inactive | –
CCCNC(C)C(=O)Nc1c(C)csc1C(=O)OC (stereo not given) | inactive | inactive | inactive | inactive | inactive | inactive | inactive | inactive | inactive | inactive
CCOC(=O)C(Br)c1ccccc1 (stereo not given) | inactive | inactive | inactive | inactive | inactive | inactive | inactive | inactive | inactive | inactive
CC(C)(C)c1cccc(O)c1 | inactive | inactive | inactive | inactive | inactive | inactive | inactive | inactive | inactive | inactive

SMILES | Potency [1] | Potency [2] | outcome [3] | Potency [4] | Potency [5] | outcome [6] | Potency [7] | outcome [8] | Potency [9] | Potency (Aromatase (Homo sapiens))
Cc1c(-c2ccccc2)oc2c(C(=O)OCCN3CCCCC3)cccc2c1=O | inactive | inactive | inactive | inactive | inactive | inactive | inactive | inactive | inactive | –
CCOc1ccc(OCC)c(Cl)c1 | inactive | inactive | inactive | inactive | inactive | inactive | inactive | inactive | inactive | inactive
Nc1cccc(S(=O)(=O)O)c1 | inactive | inactive | inactive | inactive | inactive | inactive | inactive | inactive | inactive | inactive
CCCCCCCCOC(=O)CCCCCCCCC(=O)OCCCCCCCC | inactive | inactive | inactive | inactive | inactive | inactive | inactive | inactive | inactive | inactive
CC(C)c1ccccc1 | inactive | inactive | inactive | inactive | inactive | inactive | inactive | inactive | inactive | –
O=C1C=CC(=O)O1 | inactive | inactive | inactive | inactive | inactive | inactive | inactive | inactive | inactive | inactive
CC1=CC(=O)CC(C)(C)C1=O | inactive | inactive | inactive | inactive | inactive | inactive | inactive | inactive | inactive | inactive
C=CCCC=C | inactive | inactive | inactive | inactive | inactive | inactive | inactive | inactive | inactive | inactive
CC(=O)OC1C2(C)CCC(C2)C1(C)C (stereo not given) | inactive | inactive | inactive | inactive | inactive | inactive | inactive | inactive | inactive | inactive
CC1=C(CC(=O)O)c2cc(F)ccc2/C1=C\c1ccc(S(C)(=O)=O)cc1 | inactive | inactive | inactive | inactive | inactive | inactive | inactive | inactive | inactive | inactive
CC/C=C\CCOC(=O)C(C)C | inactive | inactive | inactive | inactive | inactive | inactive | inactive | inactive | inactive | inactive
COc1ccccc1OCC(O)COC(N)=O (stereo not given) | inactive | inactive | inactive | inactive | inactive | inactive | inactive | inactive | – | inactive
Oc1ccccc1F | inactive | inactive | inactive | inactive | inactive | inactive | inactive | inactive | inactive | inactive
Cc1ccsc1C(=CCCN1CCC[C@@H](C(=O)O)C1)c1sccc1C | inactive | inactive | inactive | inactive | inactive | inactive | 21.1 µM (active) | inactive | inactive | inactive
CC/C=C\CCOC(=O)CCCCC | inactive | inactive | inactive | inactive | inactive | inactive | inactive | inactive | inactive | inactive
COc1ccc(Nc2ccc(OC)cc2)cc1 | inactive | inactive | inactive | inactive | inactive | inactive | 3.93 µM (active) | – | inactive | inactive
CC(C)(C)C1CCCCC1=O (stereo not given) | inactive | inactive | inactive | inactive | inactive | inactive | inactive | inactive | inactive | inactive
CCOC(=O)C1CC(=O)C(=C(O)C2CC2)C(=O)C1 (stereo not given) | inactive | inactive | inactive | inactive | inactive | inactive | inactive | inactive | inactive | inactive
CCOC(=O)NCCC[Si](OCC)(OCC)OCC | inactive | inactive | inactive | inactive | inactive | inactive | inactive | inactive | inactive | inactive
CCC(=O)Nc1ccc(O)cc1 | inactive | inactive | inactive | inactive | inactive | inactive | inactive | inactive | inactive | inactive
CC(C)O | inactive | inactive | inactive | inactive | inactive | inactive | inactive | inactive | inactive | inactive
C=CCCCCCCCCO | inactive | inactive | inactive | inactive | inactive | inactive | inactive | inactive | inactive | inactive
CS(=O)(=O)c1ccc([C@@H](O)[C@@H](CF)NC(=O)C(Cl)Cl)cc1 | inactive | inactive | inactive | inactive | inactive | inactive | inactive | – | inactive | inactive
CC(CNC1CCCCC1)OC(=O)c1ccccc1 (stereo not given) | inactive | inactive | inactive | inactive | inactive | inactive | inactive | inactive | inactive | inactive
